Source: article PMC13494018
A number with no mark means an inactive call. How the calls were made is not given here.

B1: design_604_3e0b3014-b333-46f1-8adc-d7f0bf8048fa_1221_dldesign_0_cycle1_af2pred (protein)
chain: AEMEERKAKGLEQAERLAERAKEAGKLNPEKAAELLGKAEAMLAKVRAMDNEAQWAEAAKEAAKLRELIAEAETEARRKKEEE
B2: design_604_3e0b3014-b333-46f1-8adc-d7f0bf8048fa_1248_dldesign_0_cycle1_af2pred (protein)
chain: NAYEEAKKAVDEMEKAMKALAKADPSLADEMKDKIATARKRLEAAKTDEEYKKVAEEAKKAKAAAQSILDALKKN
B3: design_604_3e0b3014-b333-46f1-8adc-d7f0bf8048fa_1261_dldesign_0_cycle1_af2pred (protein)
chain: EAEKAAKKAEEVGKKAVKEVKKAVEEGLPKEELSKVVHEEIQKITEASTEAARIAEEKAGKEAGEKVLKAGEEARKKLIAIAKE
B4: design_604_3e0b3014-b333-46f1-8adc-d7f0bf8048fa_1332_dldesign_0_cycle1_af2pred (protein)
chain: EEVKEYLAKLSAEAYELLAEAEVLYKKTGSEKAKEAKELAKEALKELKEAGKLLEEDPEKAKEKAKIGEEKLKKAKEILEEIYKE
B5: design_604_3e0b3014-b333-46f1-8adc-d7f0bf8048fa_1344_dldesign_0_cycle1_af2pred (protein)
chain: KEKQKELLLESAVEEAEKAAKLLKDPELGKRLLTAVKAAKEDVSKAPEAAAVAREVGAKEPEASLEASAAAASLLSAYRIAKS
B6: design_604_3e0b3014-b333-46f1-8adc-d7f0bf8048fa_1387_dldesign_0_cycle1_af2pred (protein)
chain: ELDALVRAAIGEAVVFVLGPAAAPAAERIAAATPEEAKALLEEIAATQTPYQAAELLHTARAFAAYAETKYS
B7: design_604_3e0b3014-b333-46f1-8adc-d7f0bf8048fa_1395_dldesign_0_cycle1_af2pred (protein)
chain: AEKEELIAKAKEIAAKSAEVAKEAKKLGKDAAEAETTAKEAQKTAEEAIKKAEAGEIDVETLKKLVSKAAGLYYEAKSYLEVVKKKKE
B8: design_604_3e0b3014-b333-46f1-8adc-d7f0bf8048fa_1397_dldesign_0_cycle1_af2pred (protein)
chain: SENELTEEAVSLAARVSKRANELGKKTGSEELLKLSEEAKELRDKIVDDPSTAEEALKKVKELEKRIEELTAA
B9: design_604_3e0b3014-b333-46f1-8adc-d7f0bf8048fa_1413_dldesign_0_cycle1_af2pred (protein)
chain: EEEKEKRAEEKRKEIEELAKLAAENKEKGEKAVEKAKELVEKADEEEAPALAKALSRLVAAAYAVDEEVADKAFEAYALAWKKAQ
B10: design_604_3e0b3014-b333-46f1-8adc-d7f0bf8048fa_1429_dldesign_0_cycle1_af2pred (protein)
chain: DKQVISNKAKAQAERAKQAAKNILKTGDASLAPKVKEIAKKAEKAAKEAEKAGDKESAKEAKKAAKEAKKAAKKVEE
B11: design_604_3e0b3014-b333-46f1-8adc-d7f0bf8048fa_1479_dldesign_0_cycle1_af2pred (protein)
chain: MEEEVKKAKEKIEKLEKAALKTIDILEESAKLGDDISGIKTAAKAAEKEFGKLAKEYPGAAAYAKEAEKKVVDYANKAIKAAKAAK
B12: design_604_3e0b3014-b333-46f1-8adc-d7f0bf8048fa_1498_dldesign_0_cycle1_af2pred (protein)
chain: SEKEKEEEERKKLAEEERAAAKAALAAAKAAAQKGDVAAAIAAAQEARIHASAYAQYLKTEEAKKERDAIVAAAKAAVAAAKAA
B13: design_604_3e0b3014-b333-46f1-8adc-d7f0bf8048fa_1534_dldesign_0_cycle1_af2pred (protein)
chain: KTEAIQKFADTLSEIIKLAAEAGKKSGKTAEYQALIEGALSGDFETAVKNAKEAAKLAKKDDPELGKKIEEAAKKLAEYAKKVLES
B14: design_604_3e0b3014-b333-46f1-8adc-d7f0bf8048fa_1571_dldesign_0_cycle1_af2pred (protein)
chain: DPKQLLSDARDQITELFFEAGKEAVPYNRKVVAALKAGDLDAALAAVEEFQKEYPEVGAKAKAVMDKAIAAAKAA
B15: design_604_3e0b3014-b333-46f1-8adc-d7f0bf8048fa_1604_dldesign_0_cycle1_af2pred (protein)
chain: MKDAEKLDEINKLSAEAGKLLKEAAKKDPSRKAELEAAAKEAAKKFDEAYDLFEKDPDAGLALAKEAYKEVKKLVEA
B16: design_604_3e0b3014-b333-46f1-8adc-d7f0bf8048fa_1621_dldesign_0_cycle1_af2pred (protein)
chain: MEAEKRNEEYAKEVEELYKKVLDGDIEEDKEALKKAEKLLEEAEADPEMKEEVLKGLRAAVRMAKASIEAEEKR
B17: design_604_3e0b3014-b333-46f1-8adc-d7f0bf8048fa_1627_dldesign_0_cycle1_af2pred (protein)
chain: ENLEKAKAADEKAKKFEDKAKEYEAKGKAEGKKYLYKAAAYYYAAAHAYNVAAKYYEKEGKAEEAAAAKAKAKEAEAKGNELAAK
B18: design_604_3e0b3014-b333-46f1-8adc-d7f0bf8048fa_1712_dldesign_0_cycle1_af2pred (protein)
chain: SEEGQKVLEKIEELRKEAEKFAKENKENGPKFARELAKKMRELAEKAKKEYGWNQEILNKASKVVHEARQLANEAEVEAKK
B19: design_604_3e0b3014-b333-46f1-8adc-d7f0bf8048fa_1827_dldesign_0_cycle1_af2pred (protein)
chain: MTHEEINAASYALRALTRAARDVPEAAAEFEAQIDFLMSGSIEEGVEKVIALAEKYRDRLSPEALALFEKAKEYLEKAK
B20: design_604_3e0b3014-b333-46f1-8adc-d7f0bf8048fa_1927_dldesign_0_cycle1_af2pred (protein)
chain: LVEEAKKIAEEKAEEMKKAMEKAEKEGKEAMKKAKEKFKKLRAELKKLYEEYKKKDPEAAKKLAEGAHKMYEYMNEAEHKL
B21: design_604_3e0b3014-b333-46f1-8adc-d7f0bf8048fa_1949_dldesign_0_cycle1_af2pred (protein)
chain: AEKYKKKMAEAAHLYADLAMEGKPEEGEKEADAIIEKALKEGKAAGDGEAAEAAAKEARATMEYLKKTMEEADKRNK
B22: design_604_3e0b3014-b333-46f1-8adc-d7f0bf8048fa_1973_dldesign_0_cycle1_af2pred (protein)
chain: MAEKEAKAKKLMAEGYSKVYEAAALARVDPEEGKKEWEEVVEKYTKELEKLDPEKGKELKEKAEKLLEKAL
B23: design_604_3e0b3014-b333-46f1-8adc-d7f0bf8048fa_1994_dldesign_0_cycle1_af2pred (protein)
chain: DNKKTVEALSKVNRLGKEAGEAPKEETMKLVEEGVKYAKEEAKKLKDPDYKKYLIDRGKELEENAKKYLA
B24: design_604_3e0b3014-b333-46f1-8adc-d7f0bf8048fa_2008_dldesign_0_cycle1_af2pred (protein)
chain: SSLEEAKKAKELAEELKKKVKELAKEAKADPSKAAEAAKVAKAIGEEAKELGKKYPEAAKYADAVAEYALHAAEQLEKLA
B25: design_604_3e0b3014-b333-46f1-8adc-d7f0bf8048fa_2086_dldesign_0_cycle1_af2pred (protein)
chain: SAAAEKNVALASGTFKRLLEFPEEEQVATIADSIRANPAAADYFAAAAKADKENGPKLKKVLDIAAAKVAAA
B26: design_604_3e0b3014-b333-46f1-8adc-d7f0bf8048fa_2138_dldesign_0_cycle1_af2pred (protein)
chain: GEELIKRAEEVIERAEKVRKEDPSLAKEANEAISTAEQAKQAAENAVKAAADPEKAKEFKEAAEKYLEKAEKRVEELEKKVKE
B27: design_604_3e0b3014-b333-46f1-8adc-d7f0bf8048fa_2182_dldesign_0_cycle1_af2pred (protein)
chain: EEEEKKQKAVEKAKEAAKRLKEVYEKAPEELKPIVKDALDKVEAYAELAELNDAEIAEKAAKRAEKIAEEAIKKVE
B28: design_604_3e0b3014-b333-46f1-8adc-d7f0bf8048fa_2199_dldesign_0_cycle1_af2pred (protein)
chain: DAAVKAEASKVAAEAYEVIAEIEKLDPEKGKELRKKLKEARKKAKEDPKAGLAALKEVLEESKKELEKLKKEEKEKE
B29: design_604_3e0b3014-b333-46f1-8adc-d7f0bf8048fa_2206_dldesign_0_cycle1_af2pred (protein)
chain: NELEKLKEEIKKEGEKKLKEVEEKYKEAKKLLKEDKEKGLKLLAETAGKAYEYAAEFEVLSKKVPEAAEYAKKLRAKAKEIRKLAEEA
B30: design_604_3e0b3014-b333-46f1-8adc-d7f0bf8048fa_2309_dldesign_0_cycle1_af2pred (protein)
chain: SHELLQQAIEELTAAEAEARRAAKIAEKKDKELAKKAKELAKKARELRKELIEKAKAGEATDEYIEEVLKKAKELEKEAKKILKEL
B31: design_604_3e0b3014-b333-46f1-8adc-d7f0bf8048fa_2312_dldesign_0_cycle1_af2pred (protein)
chain: MEEVEKLKKEAEKAAKEAEKAVERIKDPKTAKEALKEASKELAKLYELAAELEHLPEGKEAGKEVREKAKKLREEAKKAWAAQLAA
B32: design_604_3e0b3014-b333-46f1-8adc-d7f0bf8048fa_2314_dldesign_0_cycle1_af2pred (protein)
chain: EKEKRKEAIEKAEKVSTRIAKDIDTPEAKKIEELTKEAAEKALENVDNPEEVVKIMKEAAEEAAKDPEMEAVALVWKNAADFIK
B33: design_604_3e0b3014-b333-46f1-8adc-d7f0bf8048fa_2376_dldesign_0_cycle1_af2pred (protein)
chain: EEFEKAKKELKEAAEEAKKIDPEVGKEAKKIAEKATKVADSIIEKVGERAKPIATDILKNAKEKIKKLTEKRKKEKEA
B34: design_604_3e0b3014-b333-46f1-8adc-d7f0bf8048fa_2472_dldesign_0_cycle1_af2pred (protein)
chain: EEEKKLTDEAIKEAKKLFAKAGAEEDAKEVAEKARKEGVSAGLSKALSLAEYYKAEGNEKKAEAAEKAAEALADALIKIRKAKRE
B35: design_605_6ebdab39-eaab-4492-afcb-164e20c3b25e_2_dldesign_0_cycle1_af2pred (protein)
chain: SAVKEEAKKIIDEALDAGFEDPEKGRALAEEAYKLLASVPELAALGEEALKKVNAIIDRFEEATKKAEESRK
B36: design_605_6ebdab39-eaab-4492-afcb-164e20c3b25e_16_dldesign_0_cycle1_af2pred (protein)
chain: AAAAHAKAVAEAKEEMKETIKEEAKKAKEKNEEAGKESLEFGKELLEFFEKSMEKVKDPKEAKKGGERGKKIIKKNAEAITKAIT
B37: design_605_6ebdab39-eaab-4492-afcb-164e20c3b25e_50_dldesign_0_cycle1_af2pred (protein)
chain: DEKIEELREAILESAKSGGETVEEVAKLAKELGLTSAEVMLAALEAAEELPEKRELAREIGRRIAAAVLA
B38: design_605_6ebdab39-eaab-4492-afcb-164e20c3b25e_128_dldesign_0_cycle1_af2pred (protein)
chain: MEEKKAEEKKLKEKKEEAKEYLRRAKRAMGRAMVKGDEEAFELAEEAVYLAHLAIKDPKYIEEAKKKTEEAEKRVEA

Target: VTCN1, Q7Z7D3
Sequence (Q7Z7D3 whole entry): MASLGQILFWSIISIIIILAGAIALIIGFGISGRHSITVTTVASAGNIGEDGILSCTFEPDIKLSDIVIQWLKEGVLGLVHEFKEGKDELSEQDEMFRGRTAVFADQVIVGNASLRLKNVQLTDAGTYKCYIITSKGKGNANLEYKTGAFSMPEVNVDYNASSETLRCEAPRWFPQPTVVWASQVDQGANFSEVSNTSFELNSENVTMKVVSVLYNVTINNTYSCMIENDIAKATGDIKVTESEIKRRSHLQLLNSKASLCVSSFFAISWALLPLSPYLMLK

Binder	binding in a display sort
B1	not found
B2	not found
B3	not found
B4	not found
B5	not found
B6	not found
B7	not found
B8	not found
B9	not found
B10	not found
B11	not found
B12	not found
B13	not found
B14	not found
B15	not found
B16	not found
B17	not found
B18	not found
B19	not found

Binder	binding in a display sort
B20	not found
B21	not found
B22	not found
B23	not found
B24	not found
B25	not found
B26	not found
B27	not found
B28	not found
B29	not found
B30	not found
B31	not found
B32	not found
B33	not found
B34	not found
B35	not found
B36	not found
B37	not found
B38	not found
